From PubChem BioAssay (EPA / NIEHS)
The source made the active and inactive calls. How the source made its calls: active means hit-call score of the fitted dose curve at least 0.9, where 1 is the maximum; inactive means score below 0.9.

Read-out: Monocyte Chemoattractant Protein-1 (MCP1), CCL2 (gene 6347)
Test: BSK_LPS_MCP1: BioMAP Diversity Plus: LPS Assay for Monocyte Chemoattractant Protein-1 (MCP1) Biomarker Activity (AID 2283081);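 on AC50: co-culture stimulated with LPS; secreted MCP-1 protein quantified by ELISA in culture supernatant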
Settings: primary human HUVEC with PBMC; actives raise or lower the signal
Outline: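 Human endothelial–PBMC co-cultures were dosed with chemical, then LPS-driven MCP-1 levels were quantified by ELISA at 24 h. Activity in either direction was fitted versus DMSO negative control.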

Structure (SMILES)	AC50	outcome
CCCCCCc1ccc(O)cc1O	30.2 µM (active)	
COc1ccc2sc(C(=O)Nc3nnn[nH]3)c(OC(C)C)c2c1	19.8 µM (active)	
CN(C)c1ccc(N=NS(=O)(=O)O)cc1		inactive
Nc1nc2ncc(CNc3ccc(C(=O)N[C@@H](CCC(=O)O)C(=O)O)cc3)nc2c(=O)[nH]1		inactive
CCn1nc(Cc2ccccc2)cc1C1CCN(C[C@H]2C[C@H](N(C)[C@@H](C(=O)O)C(C)C)C[C@@H]2c2cccc(F)c2)CC1		inactive
Cc1ccc(C)c(O)c1		inactive
C=CC(=C)CCC=C(C)C		inactive
O=C1OC(=O)C2C3C=CC(C3)C12 (stereo not given)		inactive
CCOC(=O)COc1ccc2c(c1)CC(NCC(O)c1cccc(Cl)c1)CC2 (stereo not given)	29.2 µM (active)	
CCOCCOCCOCCO		inactive
CCCC(=O)OCC		inactive
O=C(O)c1cc(N=Nc2ccc(S(=O)(=O)Nc3ccccn3)cc2)ccc1O		inactive
O=C(NS(=O)(=O)/C=C/c1ccccc1)c1ccc(F)cc1Cl		inactive
C[C@](N)(Cc1ccc(O)c(O)c1)C(=O)O		inactive
CCCCC(CC)COC(=O)CCCCCCCCC(=O)OCC(CC)CCCC (stereo not given)		inactive
CCCCCCCCCCCCc1ccccc1		inactive
O=P(OC(CCl)CCl)(OC(CCl)CCl)OC(CCl)CCl		inactive
CNS(=O)(=O)c1cc(C(=O)N2CCC(CCN3C4CCC3CC(n3c(C)nc5ccccc53)C4)(c3cccc(F)c3)CC2)c(Cl)cc1F (stereo not given)	24.2 µM (active)	
Oc1ccc2c(c1)-c1ccccc1C2		inactive
CC(C)CCCCCCOC(=O)c1ccc(C(=O)OCCCCCCC(C)C)c(C(=O)OCCCCCCC(C)C)c1		inactive
